The values that follow come from the supplement of paper PMC9135407.

“And” between values parts separate entries of the source, which are not always exact repeats. Identical values can stand only once. Counter-ions that a name gives are not always drawn. In all, about 5,800 compounds went through this assay and about 620 (11%) showed activity. The list comes from a sample in which actives are over-represented; it also holds similar structures and randomly drawn compounds. Values without a mark were called inactive.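 How the source made its calls: active = score above a cut-off or among the top three wells of a plate; in these data no inactive exceeds 0.85.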

The subject of this experiment is primary human hepatic stellate cells (donor 1). Kind of experiment: scaled lipid accumulation score (0 = DMSO-like, 1 = nortriptyline-like); higher = stronger HSC inactivation (lipid re-accumulation), active = hit call of the paper. The settings on record: 48 h.
Where [1] appears, read: library stock concentration: 10 mM.
Setting [2] is: library stock concentration: 1 mM.
The mark [3] stands for this setting: library stock concentration: 3.33 mM.
[4] abbreviates: library stock concentration: 5.2 mM.
Setting [5] is: library stock concentration: 6.4 mM.

Consider `C[C@@H]1CC[C@@]2(OC1)O[C@H]1C[C@H]3[C@@H]4CC=C5C[C@@H](O)CC[C@]5(C)[C@H]4CC[C@]3(C)[C@H]1[C@@H]2C` [Diosgenin], for which the “scaled lipid accumulation score” value under setting [1] is no more than -0.027.

On to `CCCCCCCCCCCCCCCC(=O)OC[C@@H](O)COP(=O)(O)O` [1-Palmitoyl Lysophosphatidic Acid (sodium salt)], for which the “scaled lipid accumulation score” value under setting [2] was 0.001.

For the compound `CCCCCCCCCCCCCCCCOC[C@H](CO)SC(C)=O` [2-thio-Acetyl MAGE], the “scaled lipid accumulation score” value under setting [2] is no more than 0.

Turning to `CCCCCC/C=C/C=C\CCCCCCCC(=O)O` [9(Z),11(E)-Conjugated Linoleic Acid], the “scaled lipid accumulation score” value under setting [2] is 0.029.

On to `CCCCCNC(=N)N/N=C/c1c[nH]c2ccc(OC)cc12`, for which, under setting [1], the “scaled lipid accumulation score” value is 0.13.

On to `CCCCCNC(=N)N/N=C/c1c[nH]c2ccc(OC)cc12` [Tegaserod maleate], for which the “scaled lipid accumulation score” value under setting [1] was no more than -0.027.

For the compound `CCCCCNC(=N)N/N=C/c1c[nH]c2ccc(OC)cc12` [Tegaserod], under setting [1], the “scaled lipid accumulation score” value was no more than -0.027.

For the compound `Cc1cc(-c2ccc(/N=N/c3ccc4c(S(=O)(=O)O)cc(S(=O)(=O)O)c(N)c4c3O)c(C)c2)ccc1/N=N/c1ccc2c(S(=O)(=O)O)cc(S(=O)(=O)O)c(N)c2c1O`, the “scaled lipid accumulation score” value under setting [1] was 0.033.

On to `CCCCC[C@H](O)/C=C/[C@@H]1[C@H](C/C=C\CCCC(=O)O)[C@H](O)C[C@H]1O` [8-iso Prostaglandin F2.beta.], for which the “scaled lipid accumulation score” value under setting [2] is 0.004.

For the compound `CN(C)CCCN1c2ccccc2CCc2ccc(Cl)cc21.Cl` [Clomipramine HCl], the “scaled lipid accumulation score” value under setting [1] is 0.83 (active).

`CC[N+]1(C)C2CCC1CC(OC(=O)C1CCC(C(=O)OC3CC4CCC(C3)[N+]4(C)CC)(c3ccccc3)c3ccccc31)C2` (stereo not drawn) [beta- Belladonnine dichloroethylate]: the “scaled lipid accumulation score” value was no more than 0.

Consider `Cc1c(C(N)=O)cc([N+](=O)[O-])cc1[N+](=O)[O-]` [Dinitolmide], for which the “scaled lipid accumulation score” value by setting is: under setting [3], no more than 0; under setting [1], ≤ -0.001 and ≤ -0.027.

`NC1CONC1=O` (racemic) [DL-Cycloserine]: the “scaled lipid accumulation score” value under setting [1] was no more than 0.

As for `COc1cc2nc(N(C)CCCNC(=O)C3CCCO3)nc(N)c2cc1OC` (configuration not stated), the “scaled lipid accumulation score” value under setting [1] was no more than 0.

Consider `COc1cc2nc(N(C)CCCNC(=O)C3CCCO3)nc(N)c2cc1OC` (configuration not stated) [Alfluzocin], for which the “scaled lipid accumulation score” value under setting [1] is 0.025.

As to `COc1cc2nc(N3CCN(C(=O)C4CCCO4)CC3)nc(N)c2cc1OC` (configuration not stated) [Terazosin hydrochloride], the “scaled lipid accumulation score” value was no more than 0. In addition, under setting [1], the “scaled lipid accumulation score” value is no more than -0.006.

With `COc1cc2nc(N(C)CCCNC(=O)C3CCCO3)nc(N)c2cc1OC` (configuration not stated) [Alfluzosin], the “scaled lipid accumulation score” value (library stock concentration: 5.1 mM) was no more than 0.

As to `COc1cc2nc(N3CCN(C(=O)c4ccco4)CC3)nc(N)c2cc1OC` [Prazosin hydrochloride], the “scaled lipid accumulation score” value was 0.676. Besides, the “scaled lipid accumulation score” value (library stock concentration: 4.8 mM) was 0.682. Under setting [1], the “scaled lipid accumulation score” value was 0.361 and 0.672.

As to `COc1cc2nc(N(C)CCCNC(=O)C3CCCO3)nc(N)c2cc1OC` (configuration not stated) [Alfuzosin HCl], the “scaled lipid accumulation score” value was no more than 0 under setting [3] and no more than 0 under setting [1].

Consider `COc1cc2nc(N3CCN(C(=O)c4ccco4)CC3)nc(N)c2cc1OC` [Prazosin], for which, under setting [1], the “scaled lipid accumulation score” value is 1 (active).

For the compound `COc1cc2nc(N3CCN(C(=O)C4COc5ccccc5O4)CC3)nc(N)c2cc1OC` (configuration not stated) [Doxazosin mesylate], the “scaled lipid accumulation score” value is no more than 0. Also, the “scaled lipid accumulation score” value (library stock concentration: 4.4 mM) is 0.151. Besides, the “scaled lipid accumulation score” value under setting [1] is 0.85.

In the case of `COc1cc2nc(N3CCN(C(=O)c4ccco4)CC3)nc(N)c2cc1OC` [Prazosin HCl], the “scaled lipid accumulation score” value under setting [4] is 0.728.

On to `COc1cc2nc(N3CCN(C(=O)c4ccco4)CC3)nc(N)c2cc1OC.Cl` [Prazosin hydrochloride], for which the “scaled lipid accumulation score” value under setting [1] is 1.35 (active).

For `COc1cc2nc(N3CCN(C(=O)C4COc5ccccc5O4)CC3)nc(N)c2cc1OC` (configuration not stated) [Doxazosin Mesylate], the “scaled lipid accumulation score” value by setting is: under setting [3], no more than 0; under setting [1], 0.473.

Consider `COc1cc2nc(N3CCN(C(=O)C4COc5ccccc5O4)CC3)nc(N)c2cc1OC` (configuration not stated) [Doxazosin], for which, under setting [1], the “scaled lipid accumulation score” value was 0.539.

With `COc1cc2nc(N3CCN(C(=O)c4ccco4)CC3)nc(N)c2cc1OC` [Prazocin], the “scaled lipid accumulation score” value (library stock concentration: 13 mM) is 1.03 (active).

As for `COc1cc2nc(N3CCN(C(=O)C4CCCO4)CC3)nc(N)c2cc1OC` (configuration not stated) [Terazosin], the “scaled lipid accumulation score” value reads like this: (library stock concentration: 9.6 mM) no more than 0; under setting [1], 0.162.

For `COc1cc2nc(N3CCN(C(=O)C4CCCO4)CC3)nc(N)c2cc1OC` (configuration not stated) [Terazosin HCl], the “scaled lipid accumulation score” value reads like this: under setting [3], no more than 0; under setting [4], 0.009; under setting [1], no more than 0.

In the case of `COc1cc2nc(N(C)CCCNC(=O)C3CCCO3)nc(N)c2cc1OC` (configuration not stated) [Alfuzosin hydrochloride], the “scaled lipid accumulation score” value is no more than 0. For the same compound, under setting [1], the “scaled lipid accumulation score” value was 0.274.

In the case of `O=C(O)CCC/C=C\C[C@H]1C(=O)C=C[C@@H]1/C=C/[C@@H](O)COc1ccccc1` [16-phenoxy tetranor Prostaglandin A2], the “scaled lipid accumulation score” value under setting [2] was no more than 0.

On to `CCCCCCCCCCCCCCCC(=O)OC[C@H](COP(=O)([O-])OCC[N+](C)(C)C)OC(=O)CCCCCCCC(=O)O`, for which the “scaled lipid accumulation score” value under setting [2] was no more than 0.

Turning to `CC(C)(C)[C@]1(O)CCN2C[C@H]3c4ccccc4CCc4cccc(c43)[C@@H]2C1` [(+)-Butaclamol hydrochloride], the “scaled lipid accumulation score” value under setting [1] is 0.672.

`CC(C)(C)[C@]1(O)CCN2C[C@H]3c4ccccc4CCc4cccc(c43)[C@@H]2C1`: the “scaled lipid accumulation score” value under setting [1] is 0.691.

Consider `CCCCC[C@H](O)/C=C/C=C\CCCCCCCC(=O)O`, for which the “scaled lipid accumulation score” value (library stock concentration: 100 uM) is no more than -0.021.

Take `CCCCCC(=O)/C=C/[C@@H]1[C@@H](C/C=C\CCCC(=O)O)[C@@H](O)C[C@H]1O` [15-keto Prostaglandin F2.alpha.]: the “scaled lipid accumulation score” value under setting [2] is no more than 0.

In the case of `CC(=O)NNC(=O)N1Cc2ccccc2Oc2ccc(Cl)cc21`, the “scaled lipid accumulation score” value under setting [1] was ≤ 0 and ≤ -0.006.

As to `Clc1ccc2c(c1)C(N1CCNCC1)=Nc1ccccc1O2` [Amoxapine] [listing 1 of 4 here], under setting [5], the “scaled lipid accumulation score” value was 0.886 (active).

On to `Clc1ccc2c(c1)C(N1CCNCC1)=Nc1ccccc1O2`, for which the “scaled lipid accumulation score” value under setting [1] is 0.843.

As to `Clc1ccc2c(c1)C(N1CCNCC1)=Nc1ccccc1O2` [Amoxapine] [listing 2 of 4 here], under setting [5], the “scaled lipid accumulation score” value is 0.598.

For the compound `CCN(CC)CCCCN1c2ccccc2Oc2ccc(Cl)cc21` [Akt Inhibitor X], under setting [3], the “scaled lipid accumulation score” value was 0.225.

Regarding `CCN(CC)CCCCN1c2ccccc2Oc2ccc(Cl)cc21` [10-DEBC hydrochloride], the “scaled lipid accumulation score” value under setting [1] is 0.5.

For `Clc1ccc2c(c1)C(N1CCNCC1)=Nc1ccccc1O2` [Amoxapine] [listing 3 of 4 here], the “scaled lipid accumulation score” value was 0.863 (active).

Turning to `Clc1ccc2c(c1)C(N1CCNCC1)=Nc1ccccc1O2` [Amoxapine] [listing 4 of 4 here], the “scaled lipid accumulation score” value under setting [1] was 1.05 (active).

`Nc1ncnc2c1ncn2[C@@H]1O[C@@H]2COP(=O)(O)O[C@H]2[C@H]1O` [Adenosine 3',5'-cyclic monophosphate]: the “scaled lipid accumulation score” value under setting [1] is 0.281.

Take `NC(C(=O)O)C(O)C(=O)O` (racemic) [DL-threo-beta-hydroxyaspartic acid]: the “scaled lipid accumulation score” value under setting [1] is no more than -0.07.

Regarding `O=C[C@@H]1CCCN1C(=O)[C@@H]1CCCN1C(=O)OCc1ccccc1` [Z-prolyl-prolinal], under “library stock concentration: 15.1 mM”, the “scaled lipid accumulation score” value is 0.107.

As for `CO/N=C(\C(=O)N[C@@H]1C(=O)N2C(C(=O)O)=C(CSC(=O)c3ccco3)CS[C@H]12)c1csc(N)n1`, the “scaled lipid accumulation score” value under setting [1] is no more than 0.

With `CO/N=C(\C(=O)N[C@@H]1C(=O)N2C(C(=O)O)=C(CSC(=O)c3ccco3)CS[C@H]12)c1csc(N)n1` [Ceftiofur HCl], the “scaled lipid accumulation score” value by setting is: under setting [3], 0.015; under setting [1], no more than 0.

As to `CC[C@H]1OC(=O)[C@H](C)[C@@H](O[C@H]2C[C@@](C)(OC)[C@@H](O)[C@H](C)O2)[C@H](C)[C@@H](O[C@@H]2O[C@H](C)C[C@H](NC)[C@H]2O)[C@](C)(O)C[C@@H](C)CN(C)[C@H](C)[C@@H](O)[C@]1(C)O`, under setting [1], the “scaled lipid accumulation score” value is 0.363.

For the compound `Cc1ccc2c(c1)C(=O)C1(O)CCN(c3ccccc3)C1=N2` (configuration not stated), the “scaled lipid accumulation score” value under setting [2] is no more than 0 and the “scaled lipid accumulation score” value under setting [1] was no more than -0.006.

`Cc1ccc2c(c1)C(=O)C1(O)CCN(c3ccccc3)C1=N2` (configuration not stated) [Blebbistatin]: the “scaled lipid accumulation score” value (library stock concentration: 17.1 mM) was 0.072.

Turning to `CCCCC[C@H](O)/C=C/[C@@H]1[C@@H](C/C=C\CCCCCC(=O)O)[C@@H](O)C[C@H]1O` [1a,1b-dihomo Prostaglandin F2.alpha.], the “scaled lipid accumulation score” value under setting [2] was no more than 0.

As to `CCCCC(C)(C)[C@H](O)/C=C/[C@H]1C=CC(=O)[C@@H]1CCCCCCC(=O)O` [16,16-dimethyl Prostaglandin A1], under setting [2], the “scaled lipid accumulation score” value was no more than 0.

Consider `CCCCCCCC/C=C/CCCCCCCC(=O)O` [Elaidic Acid], for which the “scaled lipid accumulation score” value under setting [2] was no more than 0.

For the compound `CNCCC=C1c2ccccc2CCc2ccccc21` [Nortriptyline], the “scaled lipid accumulation score” value under setting [1] was 0.72.

Regarding `Cl.C(=C\CCNC)(/c1c(cccc1)CC2)\c3c2cccc3` [Nortriptyline hydrochloride], the “scaled lipid accumulation score” value was 1.13 (active).

In the case of `c1ccc(\C(\c2c3cccc2)=C\CCNC)c(C=C3)c1` [Norcyclobenzaprine], the “scaled lipid accumulation score” value was 1.13 (active).

Regarding `CNCCC=C1c2ccccc2CCc2ccccc21.Cl`, under setting [1], the “scaled lipid accumulation score” value was 1.02 (active).

For the compound `C(=C/CCNC)(/c1c(cccc1)CC2)\c3c2cccc3` [Nortriptyline], the “scaled lipid accumulation score” value (library stock concentration: 7.6 mM) was 0.971 (active).

For `OCc1ccccc1`, the “scaled lipid accumulation score” value under setting [1] is no more than 0.

Consider `CC(=O)N[C@@H](Cc1c[nH]c2ccccc12)C(N)=O` [Acetyltryptophanamide], for which, under setting [1], the “scaled lipid accumulation score” value is no more than 0.

Take `COc1ccc2c(Oc3ccc(NC(=O)c4c(C)n(CC(C)(C)O)n(-c5ccccc5)c4=O)nc3)ccnc2c1`: the “scaled lipid accumulation score” value was no more than 0 under setting [3] and no more than 0 under setting [1].

Regarding `C[C@H](Cc1ccc(O)c(O)c1)[C@@H](C)Cc1ccc(O)c(O)c1`, the “scaled lipid accumulation score” value under setting [1] was no more than -0.055.

With `COCCCN1CCC(NC(=O)c2cc(Cl)c(N)c3c2OCC3)CC1` [Prucalopride], the “scaled lipid accumulation score” value is, setting by setting: under setting [3], no more than 0; under setting [1], no more than 0.

Regarding `COCCCN1CCC(NC(=O)c2cc(Cl)c(N)c3c2OCC3)CC1` [Prucalopride Succinat], the “scaled lipid accumulation score” value is 0.028 under setting [3] and 0.03 under setting [1].
